# Screening data deposited in PubChem BioAssay by The Scripps Research Institute Molecular Screening Center.
# OPRM1-OPRD1 inv: inverse agonists of MOR-DOR heterodimerization, primary screen, cell-based, luminescence. inhibition, % at 9.3 µM. AID 504357, 2011. cell-based MOR-DOR heterodimer luminescence, inverse agonism. 0.21% of 340,000 active; in the data active = inhibition above about 22%, passing the limit was not always enough;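 note: 0% = cells with DMSO and 100% = wells without cells with DMSO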
# Target sequence (P35372 whole entry, looked up): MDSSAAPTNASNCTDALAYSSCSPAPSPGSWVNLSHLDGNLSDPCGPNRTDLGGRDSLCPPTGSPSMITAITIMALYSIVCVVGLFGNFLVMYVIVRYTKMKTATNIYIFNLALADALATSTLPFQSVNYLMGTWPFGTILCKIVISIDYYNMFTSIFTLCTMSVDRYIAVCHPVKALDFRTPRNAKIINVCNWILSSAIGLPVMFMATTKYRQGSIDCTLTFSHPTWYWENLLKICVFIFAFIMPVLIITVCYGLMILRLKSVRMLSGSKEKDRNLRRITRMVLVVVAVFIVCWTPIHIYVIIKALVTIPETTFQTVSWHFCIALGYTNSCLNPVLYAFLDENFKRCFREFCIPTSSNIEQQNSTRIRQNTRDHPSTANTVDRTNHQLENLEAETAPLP
# Target sequence (P41143 whole entry, looked up): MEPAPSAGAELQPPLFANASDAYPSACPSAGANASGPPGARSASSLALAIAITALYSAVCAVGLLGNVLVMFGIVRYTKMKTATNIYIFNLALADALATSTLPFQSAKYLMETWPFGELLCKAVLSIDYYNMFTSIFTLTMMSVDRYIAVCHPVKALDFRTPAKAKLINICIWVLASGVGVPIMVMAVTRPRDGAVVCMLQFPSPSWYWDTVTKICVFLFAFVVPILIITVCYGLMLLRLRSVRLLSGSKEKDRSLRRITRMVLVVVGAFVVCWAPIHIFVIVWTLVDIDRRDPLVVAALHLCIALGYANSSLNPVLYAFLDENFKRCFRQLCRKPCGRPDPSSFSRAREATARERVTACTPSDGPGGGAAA
# MOR-DOR ag-1: agonists of OPRM1-OPRD1 heterodimerization, primary screen, cell-based, luminescence; AID 504326, 2011; activation, % at 9.3 µM; cells; 0.3% of 340,000 active; Mu-type opioid receptor (Homo sapiens) + Delta-type opioid receptor (Homo sapiens), …;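 note: 0% = vehicle-treated cells and 100% = reference agonist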
# HTR5A ag ctr: HTR5A agonists in luminescence cell assay, primary screen, counter-screen for OPRM1-OPRD1 heterodimer agonist project, full-deck HTS; 5-hydroxytryptamine receptor 5A (Homo sapiens), P47898; cell-based; activation, % at 9.3 µM; 0.61% of 340,000 active; AID 504692, 2011; in the data active = activation mostly above about 9.5%, no sharp cut-off; inactive = mostly below about 7.6%;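 note: 0% = cells with vehicle only and 100% = reference agonist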
# HTR5A inv ctr: HTR5A inverse agonists in luminescence cell assay, primary screen, counter-screen for OPRM1-OPRD1 heterodimer inverse agonist project, full-deck HTS. 5-hydroxytryptamine receptor 5A (Homo sapiens), P47898. inhibition, % at 9.3 µM. HTR5A cell line, inverse agonism. AID 504634, 2011. 0.083% of 340,000 active; in the data active = inhibition mostly above about 23%, no sharp cut-off; inactive = mostly below about 18%;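 note: 0% = cells with DMSO and 100% = no-cell wells with DMSO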
# MOR-DOR ag-2: OPRM1-OPRD1 heterodimerization promoters, counter-screen for HTR5A agonist project, cell-based, luminescence; U2OS counter-screen cells, complementation luminescence, 3 h; AID 504913, 2011; shares compounds with HTR5A ag ctr; 13% of 800 active; activation, % at 9.3 µM
# HTR5A ag confirm: HTR5A agonists, retest of hits, confirmation, cell-based, luminescence | shares compounds with HTR5A ag ctr | HTR5A agonist cell assay | activation, % at 9.3 µM | 17% of 800 active | AID 504915, 2011; in the data active = activation above about 17%;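 note: 0% = cells with vehicle only and 100% = full reference agonist response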
# Starred values were filed as active, the others as inactive; nt = not tested or not shown. Sampled rows, rich in hits. Any-hit rate of the full collection: about 1.1%. Cut-off read from the data, not from the text of the source, unless noted: active = activation above about 18%; inactive = the rest.
SMILES,OPRM1-OPRD1 inv,MOR-DOR ag-1,HTR5A ag ctr,HTR5A inv ctr,MOR-DOR ag-2,HTR5A ag confirm
O=C(O)c1cccc(N/N=C(\N=Nc2ccccc2)c2ccccc2)c1,25,-4,-1,24,nt,nt
CCCCCCCCCCCCCCCC[n+]1cccc2ccccc21,-74,15,20*,-36,494*,7
Cc1cccc(C)c1N(CC(=O)NCc1ccc(F)cc1)C(=O)c1csnn1,-11,2,1,-2,nt,nt
COc1ccccc1S(=O)(=O)Cc1ccc(C(=O)NCCCN2CCN(c3ccc(F)cc3)CC2)o1,8,-2,-1,-3,nt,nt
O=C(O)C1CCCCC1C(=O)NCCc1c[nH]c2ccccc12 (stereo unspecified),8,-2,45*,-213,3,7
OC1CCN(c2cc(-c3ccccc3)nc3cc(-c4ccc(F)cc4)nn23)CC1,9,-2,1,-3,nt,nt
O=C(NCc1cc([N+](=O)[O-])ccc1O)c1cccnc1Sc1ccccc1Cl,17,-4,4,-10,nt,nt
COC/C=C/C1=CC2=CC(=O)C(C)(OC(=O)c3cnc4ccccc4n3)C(=O)C2=CN1CCCOC(C)C (stereo unspecified),-9,2,18*,-45,42*,0
Cc1c(C(=O)Nc2ccncc2)sc2nc(-c3ccc(F)cc3)cn12,-27,5,19*,-47,7,2
Cc1ccc(C(=O)NC(=S)Nc2ccc(-c3ccc(CO)o3)cc2)cc1,6,-1,15*,-39,12,2
Cc1sc(NC(=O)CCS(=O)(=O)c2ccccc2)c(C#N)c1C,5,-1,0,-4,nt,nt
COc1ccc(C(=O)N(C)Cc2cnn(Cc3ccccc3)c2)cc1S(=O)(=O)N1CCOCC1,12,-3,1,-2,nt,nt
CC1CC(C)(C)NC(=S)N1CCC(=O)N1CCc2ccccc2C1 (stereo unspecified),-7,2,15*,-33,2,-2
CCc1cc(C(=O)N2CCN(c3ccccn3)CC2)sc1C,-4,1,2,-16,nt,nt
CCn1c2ccccc2c2cc(NC(=O)CSc3nnc(-c4ccc(OC)cc4)n3N)ccc21,-73,14,19*,-49,8,6
O=S(=O)(N/N=C/c1ccccc1F)c1ccccc1,23,-5,0,-1,nt,nt
COc1ccc(CC(C)N2CCN(c3cccc(C(F)(F)F)c3)CC2)cc1OC (stereo unspecified),-27,5,33*,-106,11,29*
CC(=O)C1=C(O)C(=O)N(CCc2ccccc2)C1c1ccccc1[N+](=O)[O-] (stereo unspecified),2,0,2,-6,nt,nt
O=C(O)C1CCN(S(=O)(=O)Cc2ccccc2)CC1,12,-3,-3,11,nt,nt
O=C(NCC1CCCO1)c1ccccc1NS(=O)(=O)c1ccc(Br)s1 (stereo unspecified),0,0,-1,5,nt,nt
Cc1ccc(SCCC(=O)Nc2ccccc2C(=O)NC(C)C)cc1,5,-1,17*,-42,3,-2
CCCNC(=O)c1ccccc1NC(=O)COc1cccc2c1OC(C)(C)C2,9,-2,27*,-67,10,0
CCOC(=O)C1(CC2CC2)CCN(Cc2cn[nH]c2-c2ccccc2)CC1,8,-2,-2,5,nt,nt
COc1ccc(N=CC2CCCCC2=O)c([N+](=O)[O-])c1 (stereo unspecified),4,-1,0,1,nt,nt
C[C@]12c3[nH]c4ccccc4c3CCN1C(=O)C(CC(=O)NCC13CC4CC(CC(C4)C1)C3)C[C@@H]2C(=O)N1CCCCC1 (stereo partly specified),0,0,1,-3,nt,nt
SMILES,OPRM1-OPRD1 inv,MOR-DOR ag-1,HTR5A ag ctr,HTR5A inv ctr,MOR-DOR ag-2,HTR5A ag confirm
CCOC(=O)c1cc2sc(C)cc2n1CC(=O)NCc1ccc(F)cc1,-47,8,20*,-22,3,5
Cc1cc[n+](Cc2ccccc2)c(N)c1,6,-1,14*,-13,55*,-3
COc1ccccc1NC(=O)C1CCCN(S(=O)(=O)c2c(C)noc2C)C1 (stereo unspecified),14,-3,1,17,nt,nt
O=C1CC(c2ccc(F)cc2)Cc2nc(N3CCOCC3)ncc21 (stereo unspecified),11,-3,1,5,nt,nt
Cc1nn(Cc2ccc(F)cc2)c2sc(C(=O)Nc3nccs3)cc12,-66,9,21*,-57,4,0
Oc1ccc(N2CCN(c3ncnc4sc(-c5ccccc5)cc34)CC2)cc1,-41,9,26*,-21,-2,-1
Cc1ccc(NC(=S)NNC(=S)Nc2cccc(C(F)(F)F)c2)cc1,-5,1,0,-25,nt,nt
